This note sets out measurements from PubChem BioAssay (EPA / NIEHS).

Several values for one entry are separate records, joined by “and”; a condition that tells them apart may be missing. Equal values may be shown once. Some compounds were tested as several samples or in several runs, with calls that do not always agree. Activity calls are given as the source filed them. How the source made its calls: active means hit-call score of the fitted dose curve at least 0.9, where 1 is the maximum; inactive means score below 0.9.

A short description of the assay: ATG_VDRE_CIS: Attagene CIS-FACTORIAL HepG2 Assay for human Vitamin D Receptor Element (VDRE) (AID 2282968). The note with it: HepG2 VDRE cis-reporter transcription, actives raise or lower the signal. On the procedure: ATG_CIS is a cell-based, multiplexed-readout assay that uses HepG2, a human liver cell line, with measurements taken at 24 hours after chemical dosing in a 24-well plate.ATG_VDRE_CIS is one of 52 assay component(s) measured or calculated from the ATG_CIS assay. It is designed to make measurements of mRNA induction, a form of inducible reporter, as detected with fluorescence intensity signals by Reverse transcription polymerase chain reaction (RT-PCR) and Capillary electrophoresis technology.Data from the assay component ATG_VDRE_CIS was analyzed into 1 assay endpoint. This assay endpoint, ATG_VDRE_CIS, was analyzed with bidirectional fitting relative to DMSO as the negative control and baseline of activity. Using a type of inducible reporter, measures of mRNA for gain or loss-of-signal activity can be used to understand the reporter gene at the transcription factor-level as they relate to the gene VDR. Furthermore, this assay endpoint can be referred to as a primary readout, because this assay has produced multiple assay endpoints where this one serves a reporter gene function. To generalize the intended target to other relatable targets, this assay endpoint is annotated to the nuclear receptor intended target family, where the subfamily is non-steroidal.
Human liver HepG2 cells are transiently transfected with multiple reporter transcription units (MRTUs) in 6-well plates using FuGene 6 reagent (Roche; 3 ml FuGene/1 mg DNA). The MRTU constructs are regulated by a cis-regulating element (promoter). […] A major difference between the CIS and TRANS system is that in CIS activities of endogenous TFs are measured, whereas the TRANS assay evaluates changes in activities of exogenous, chimeric NR-Gal4 proteins. […] At the end of 24 hour incubation, total RNA was isolated using TriZol reagent (Invitrogen). The isolated RNA is then reverse-transcribed using oligo(dT) primer and Mo-MLV reverse transcriptase (Invitrogen) with DNAse I (Ambion) treatment for 30 min. The one-tenth of the produced cDNA was amplified by PCR using Taq DNA polymerase (Invitrogen) and two reporter sequence-specific primers. The PCR products were fluorescently labeled by primer extension with 6-arboxyfluorescein (6-FAM) 5'-labeled reporter sequence-specific primer (2 min at 95 C, 20 s at 68 C and 10 min at 72 C) and these products were digested with 5U of HpaI (New England Biolabs) for 2h at 37 C. The fragments were purified using Qiaquick PCR columns (Qiagen), analyzed on an ABI 3130xL genetic analyzer (Applied Biosystems) with peak positions identified by using a set of X-rhodamine (ROX)-labeled MapMarker1000 molecular weight standards (BioVentures). The raw capillary electrophoresis data was processed using Attagraph software (Attagene).
One may read the AC50 as the concentration giving half of the maximal activity seen. As to `CSc1ccc(Oc2ccc(S(N)(=O)=O)cc2CN(C)C)cc1C`, the AC50 is 29.8 µM (active).

`O=NO`: the compound was called inactive.

Consider `O=C(O)c1[nH]n(-c2ccc(S(=O)(=O)O)cc2)c(=O)c1N=Nc1ccc(S(=O)(=O)O)cc1`, for which the compound was classed as inactive.

Regarding `c1ccc2occc2c1`, the compound was classed as inactive.

In the case of `CC(=O)S[C@H](C(=O)N[C@H]1Cc2ccccc2[C@H]2CCC[C@@H](C(=O)O)N2C1=O)C(C)C`, the outcome was inactive.

Regarding `O=C1CCCCC1`, the call was inactive.

On to `CC(C)COC(=O)CCCCC(=O)OCC(C)C`, for which the outcome was inactive.

Turning to `CCCCCCCCCC[N+](C)(C)[O-]`, the compound was called inactive.

Consider `NC=O`, for which the call was inactive.

As for `C=CCc1ccc(OC)c(OC)c1`, the compound was called inactive.

For the compound `CN(C)C(=O)NC1(c2ccccc2)CCN(CC[C@@]2(c3ccc(F)c(F)c3)CN(C(=O)c3ccccc3)CCO2)CC1`, the AC50 is 4.16 µM (active).

Take `CC(COCC(C)OC(=O)c1ccccc1)OC(=O)c1ccccc1` (stereo not given): the result was inactive.

For `O=C(NS(=O)(=O)/C=C/c1cccs1)c1ccc(F)cc1Br`, the result was inactive.

Take `CC1(C)C(=O)NC(=O)N1CO`: the compound was called inactive.

On to `CC(C)c1cccc(C(C)C)c1`, for which the outcome was inactive.

For the compound `CCc1nc(N)nc(N)c1-c1ccc(Cl)cc1`, the AC50 was 100 µM (active).

`Cc1ccc(C(C)(C)C)c(O)c1`: the AC50 was 151 µM (active).

Turning to `CCN(CC)CCOc1ccc(C(=C(Cl)c2ccccc2)c2ccccc2)cc1`, the AC50 is 3.11 µM (active) and 6.33 µM (active) and 1.3 µM (active); the outcome was inactive.

Turning to `O=C1OC(c2ccc(O)cc2)(c2ccc(O)cc2)c2ccccc21`, the AC50 was 6.27 µM (active).

Turning to `C=CCCCCCCCCCCCC`, the compound was called inactive.

For the compound `CCCCCCCCCCCCCCOS(=O)(=O)O`, the compound was classed as inactive.

As to `CC(C)OC(=O)C(C)(C)Oc1ccc(C(=O)c2ccc(Cl)cc2)cc1`, the AC50 was 27.6 µM (active).

For the compound `O=C(O)CN(CC(=O)O)CC(=O)O`, the compound was called inactive.

Consider `CCCCCCC(CCCCCCCCCCC(=O)OCC(COC(C)=O)OC(C)=O)OC(C)=O` (stereo not given), for which the outcome was inactive.

`CC(=O)[C@@]1(O)CC[C@H]2[C@@H]3CCC4=CC(=O)CC[C@]4(C)[C@H]3CC[C@@]21C`: the call was inactive.

In the case of `Oc1ccc(O)cc1`, the compound was classed as inactive.

As for `CCc1cc(C2=C(C(=O)O)N(c3ccccc3C(F)(F)F)S(=O)(=O)c3ccccc32)cc2c1OCO2`, the AC50 was 11.8 µM (active).

On to `Cn1cnc2c1c(=O)[nH]c(=O)n2C`, for which the call was inactive.

With `O=C(N[C@@H](c1ccccc1)[C@@H]1CCCCN1)c1cccc(C(F)(F)F)c1Cl`, the AC50 is 20.4 µM (active).

On to `CC(C)NCC(O)c1ccc(O)c(O)c1` (stereo not given), for which the compound was classed as inactive.

For the compound `CN(C)CCCN1c2ccccc2Sc2ccc(Cl)cc21`, the AC50 was 11.1 µM (active).

As for `Cc1occc(=O)c1O`, the compound was called inactive.

For `CCCCCCCC(=O)OC`, the result was inactive.

In the case of `CCCC(=O)O`, the result was inactive.

As for `CC1=C(C)S(=O)(=O)CCS1(=O)=O`, the compound was classed as inactive.

For the compound `CN(C)C(=O)NC1(c2ccccc2)CCN(CCC[C@]2(c3ccc(Cl)c(Cl)c3)CCCN(C(=O)c3ccccc3)C2)CC1`, the AC50 is 2.75 µM (active).

For the compound `CCCCC(CC)COP(=O)(OCC(CC)CCCC)OCC(CC)CCCC` (stereo not given), the AC50 is 0.61 µM (active).

Consider `O=[Si]=O`, for which the call was inactive.

Take `N[C@@H](Cc1c[nH]c2ccccc12)C(=O)O`: the result was inactive.
